Measured values published in PubChem BioAssay (EPA / NIEHS).
Several values for one entry are separate records, joined by “and”; a condition that tells them apart may be missing. Equal entries are not always repeated. Inconclusive results are not listed. Activity calls are given as the source filed them. How the source made its calls: active means hit-call score of the fitted dose curve at least 0.9, where 1 is the maximum; inconclusive means response in the unintended direction; inactive means score below 0.9.

target: sheep Cyclooxygenase-2 (Cox2), PTGS2 (gene 443460) (UniProt P79208); test: NVS_ENZ_oCOX2: NovaScreen (NVS) Enzymatic Assay for sheep Cyclooxygenase-2 (Cox2) (AID 2283231)
Method in brief: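 Enzyme extracted from ovine placenta tested cell-free; activity read colorimetrically by absorbance 0.66 hour after dosing. Primary screen in duplicate at 25 uM; hits rerun as concentration series to 50 uM, loss of signal versus DMSO baseline.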

sheep Cyclooxygenase-2 (Cox2), PTGS2 (gene 443460), sequence (P79208 whole entry, looked up): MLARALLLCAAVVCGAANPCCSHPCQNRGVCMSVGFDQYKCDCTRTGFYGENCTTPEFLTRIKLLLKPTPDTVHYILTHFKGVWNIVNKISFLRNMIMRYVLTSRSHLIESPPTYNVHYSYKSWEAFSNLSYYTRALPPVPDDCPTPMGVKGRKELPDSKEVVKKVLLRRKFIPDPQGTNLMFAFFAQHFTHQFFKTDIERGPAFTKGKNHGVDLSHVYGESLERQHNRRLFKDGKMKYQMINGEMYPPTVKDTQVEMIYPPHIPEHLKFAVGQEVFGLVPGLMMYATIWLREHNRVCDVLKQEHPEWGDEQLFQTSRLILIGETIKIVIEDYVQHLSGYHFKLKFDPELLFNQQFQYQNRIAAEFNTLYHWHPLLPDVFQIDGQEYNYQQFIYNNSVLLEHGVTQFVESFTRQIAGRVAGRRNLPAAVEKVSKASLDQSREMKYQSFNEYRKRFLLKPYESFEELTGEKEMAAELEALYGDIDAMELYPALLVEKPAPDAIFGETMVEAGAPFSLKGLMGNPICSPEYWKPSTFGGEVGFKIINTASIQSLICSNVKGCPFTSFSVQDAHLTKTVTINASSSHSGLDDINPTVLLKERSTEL

Compound | AC50 | outcome
C=CC1(C)OC(=O)N(c2cc(Cl)cc(Cl)c2)C1=O (stereo not drawn) | 5.97 µM (active) | 
CCNc1nc(Cl)nc(NC(C)C)n1 | 7.07 µM (active) and 12.4 µM (active) | 
CON(C)C(=O)Nc1ccc(Cl)c(Cl)c1 |  | inactive

target: rat Catechol-O-Methyl Transferase (COMT), Comt (gene 24267) (UniProt P22734); test: NVS_ENZ_rCOMT: NovaScreen (NVS) Enzymatic Assay for rat Catechol-O-Methyl Transferase (COMT) (AID 2283235)
Method: NVS_ENZ_rCOMT is a biochemical, single-readout assay that uses extracted gene-proteins from Rat dorsal striatum in a tissue-based cell-free assay. Measurements were taken 0 hour after chemical dosing in a 96-well plate.NVS_ENZ_rCOMT is one of one assay component(s) measured or calculated from the NVS_ENZ_rCOMT assay. It is designed to make measurements of enzyme activity, a form of enzyme reporter, as detected with absorbance signals by HPLC and Spectrophotometry technology.Data from the assay component NVS_ENZ_rCOMT was analyzed into 1 assay endpoint. This assay endpoint, NVS_ENZ_rCOMT, was analyzed in the positive analysis fitting direction relative to DMSO as the negative control and baseline of activity. Using a type of enzyme reporter, loss-of-signal activity can be used to understand changes in the enzymatic activity as they relate to the gene Comt. Furthermore, this assay endpoint can be referred to as a primary readout, because this assay has produced multiple assay endpoints where this one serves a enzymatic activity function. To generalize the intended target to other relatable targets, this assay endpoint is annotated to the methyltransferase intended target family, where the subfamily is o-methyltransferase.
Binding assays used specific radioligands (tritiated, iodinated) with non-radioactive competitive displacement ligands in agonist or antagonist protocols (as indicated) and various reference compounds and inhibitors to titrate specific binding to receptors and transporters. Most enzyme assays (CYPs, kinases, phosphatases, proteases, HDACs) used recombinant protein and specific substrates (fluorescence mostly, some colorimetric and radioactive) and inhibitors, followed by a biochemical separation of substrate and product. All assays for the biochemical HTS were initially run in duplicate at a single concentration (10 uM for CYP450 assays and 25 uM for all others). Assay-chemical combinations meeting a pre-defined threshold (e.g., 30% inhibition and other criteria defined below) were then run in singleton concentration-response format with maximum concentration of 20 uM for CYPs and 50 uM for all others. Each assay was run with positive and negative controls, and concurrent controls on every plate. The follow-up (secondary) screen tested active chemical-pairs in concentration series, as well as a few additional assays not tested in the primary screen, some selected negative inactives, and several cases re-run in the concentration series for confirmatory purposes.

rat Catechol-O-Methyl Transferase (COMT), Comt (gene 24267), sequence (P22734 whole entry, looked up): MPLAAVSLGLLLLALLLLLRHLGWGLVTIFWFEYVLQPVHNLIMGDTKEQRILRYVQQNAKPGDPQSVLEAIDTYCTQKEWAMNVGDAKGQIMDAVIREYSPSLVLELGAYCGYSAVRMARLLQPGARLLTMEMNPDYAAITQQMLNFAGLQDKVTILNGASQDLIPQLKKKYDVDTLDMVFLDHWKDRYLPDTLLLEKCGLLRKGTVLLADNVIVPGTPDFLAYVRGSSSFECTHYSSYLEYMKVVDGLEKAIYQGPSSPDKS

Compound | AC50 | outcome
N#Cc1cc(Br)c(O)c(Br)c1 | 0.677 µM (active) | 
COP(=S)(OC)Oc1nc(Cl)c(Cl)cc1Cl |  | inactive
COC(=O)N(OC)c1ccccc1COc1ccn(-c2ccc(Cl)cc2)n1 |  | inactive
CCOC(=O)CC(SP(=S)(OC)OC)C(=O)OCC (stereo not drawn) |  | inactive

target: rat Monoamine Oxidase, MAO-B, Central (MAOBC), Maob (gene 25750) (UniProt P19643); test: NVS_ENZ_rMAOBC: NovaScreen (NVS) Enzymatic Assay for rat Monoamine Oxidase, MAO-B, Central (MAOBC) (AID 2283238)
Method in brief: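 Cell-free radiometric assay, rat brain lysate. Read-out: scintillation counts, 1.17 h post-dosing. Screen 25 uM in duplicate; actives (e.g. ≥30% inhibition) then singleton concentration-response, max 50 uM. Activity loss fitted relative to DMSO.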

rat Monoamine Oxidase, MAO-B, Central (MAOBC), Maob (gene 25750), sequence (P19643 whole entry, looked up): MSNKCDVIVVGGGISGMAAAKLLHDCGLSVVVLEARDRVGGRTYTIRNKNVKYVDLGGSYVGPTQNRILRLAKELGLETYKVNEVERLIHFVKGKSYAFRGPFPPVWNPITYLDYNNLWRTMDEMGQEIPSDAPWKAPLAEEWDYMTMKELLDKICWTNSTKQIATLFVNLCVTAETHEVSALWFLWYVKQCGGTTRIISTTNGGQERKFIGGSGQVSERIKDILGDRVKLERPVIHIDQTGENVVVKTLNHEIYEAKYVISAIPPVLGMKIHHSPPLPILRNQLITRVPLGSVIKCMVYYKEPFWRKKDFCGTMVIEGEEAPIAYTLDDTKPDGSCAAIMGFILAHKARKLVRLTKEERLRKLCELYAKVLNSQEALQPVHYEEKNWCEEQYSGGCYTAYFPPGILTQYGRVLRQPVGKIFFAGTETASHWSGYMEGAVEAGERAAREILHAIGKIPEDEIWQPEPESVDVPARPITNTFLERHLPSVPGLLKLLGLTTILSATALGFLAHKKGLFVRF

Compound | AC50 | outcome
COc1nc(NC(C)C)nc(NC(C)C)n1 | 1.29 µM (active) | 
CC(C)(C)c1ccc(CSc2cnn(C(C)(C)C)c(=O)c2Cl)cc1 |  | inactive
C#CCOS(=O)OC1CCCCC1Oc1ccc(C(C)(C)C)cc1 (stereo not drawn) | 13.3 µM (active) | 
C=CC1(C)OC(=O)N(c2cc(Cl)cc(Cl)c2)C1=O (stereo not drawn) |  | inactive
CCOC(=O)CC(SP(=S)(OC)OC)C(=O)OCC (stereo not drawn) |  | inactive
CON(C)C(=O)Nc1ccc(Cl)c(Cl)c1 | 16.1 µM (active) [middle of 4 runs] | 

target: sheep Cyclooxygenase-1 (Cox1), PTGS1 (gene 443551) (UniProt P05979); test: NVS_ENZ_oCOX1: NovaScreen (NVS) Enzymatic Assay for sheep Cyclooxygenase-1 (Cox1) (AID 2283239);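 further: actives reduce cyclooxygenase activity so potencies are for inhibitors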
Method in brief: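 COX1 from ovine seminal vesicles, activity read colorimetrically about 0.66 h after dosing. Primary screen in duplicate at 25 uM; actives retested in concentration series; loss of signal fitted versus DMSO.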

sheep Cyclooxygenase-1 (Cox1), PTGS1 (gene 443551), sequence (P05979 whole entry, looked up): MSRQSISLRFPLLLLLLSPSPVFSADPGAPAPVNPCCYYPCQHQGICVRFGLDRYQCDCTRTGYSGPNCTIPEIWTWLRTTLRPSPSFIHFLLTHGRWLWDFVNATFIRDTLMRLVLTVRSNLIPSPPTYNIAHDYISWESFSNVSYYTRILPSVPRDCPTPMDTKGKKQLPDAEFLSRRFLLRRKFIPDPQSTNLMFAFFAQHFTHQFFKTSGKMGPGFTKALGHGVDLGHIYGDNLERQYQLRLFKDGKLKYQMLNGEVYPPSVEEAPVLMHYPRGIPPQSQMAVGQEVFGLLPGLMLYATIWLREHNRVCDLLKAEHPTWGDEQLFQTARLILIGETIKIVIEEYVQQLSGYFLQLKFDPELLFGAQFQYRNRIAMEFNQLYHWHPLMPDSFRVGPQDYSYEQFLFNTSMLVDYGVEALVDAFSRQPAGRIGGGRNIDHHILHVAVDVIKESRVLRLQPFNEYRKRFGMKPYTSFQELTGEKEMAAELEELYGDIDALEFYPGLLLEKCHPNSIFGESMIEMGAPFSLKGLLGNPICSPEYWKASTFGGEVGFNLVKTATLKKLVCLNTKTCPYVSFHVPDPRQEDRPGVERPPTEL

Compound | AC50 | outcome
Oc1ccccc1-c1ccccc1 | 8.97 µM (active) | 
CC(C)(C)c1ccc(CSc2cnn(C(C)(C)C)c(=O)c2Cl)cc1 |  | inactive
C=CC1(C)OC(=O)N(c2cc(Cl)cc(Cl)c2)C1=O (stereo not drawn) |  | inactive
C=CCC1=C(C)[C@@H](OC(=O)[C@@H]2[C@@H](C=C(C)C)C2(C)C)CC1=O |  | inactive
CON(C)C(=O)Nc1ccc(Cl)c(Cl)c1 |  | inactive
